Records with an inconclusive call do not appear. More than one record can exist for a structure, and the calls need not agree. Active and inactive are the calls of the source. Rule for the calls: active = hit-call score of the fitted dose curve at least 0.9, where 1 is the maximum; inconclusive = response in the unintended direction; inactive = score below 0.9.

Outcome and AC50 data for 15 molecules are collected here from PubChem BioAssay (EPA / NIEHS).

A short description of assay [1]: ACEA_AR_agonist_AUC_viability: ACEA Biosciences xCELLigence Real-Time Cell Analysis on Androgen Receptor Agonism for Viability (AID 2283775).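 For AC50: viability read 80 hours after compound addition.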 In a few lines: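 22Rv1 cells; impedance growth kinetics; 8-pt 1:4 dilutions from 100 uM top final, ≤0.5% DMSO; n = 2; 80 h read; AUC viability, loss-of-signal vs DMSO.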
Assay [2] can be described thus: ACEA_AR_antagonist_AUC_viability: ACEA Biosciences xCELLigence Real-Time Cell Analysis on Androgen Receptor Antagonism for Viability (AID 2283776).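 Note: 22Rv1 human prostate cancer cells growing on impedance electrode plates; area under impedance growth curve at 80 h after dosing as viability; hits lower the growth signal relative to DMSO meaning cytotoxicity.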 In a few lines:
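Impedance read-out (RT-CES): area under growth curve at 80 h post-dose, loss of signal scored vs DMSO baseline. 22Rv1 cells; 8-pt 1:4 series, top 100 uM final, ≤0.5% DMSO; biological duplicate.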

A short description of assay [3]: ACEA_ER_AUC_viability: ACEA Biosciences xCELLigence Real-Time Cell Analysis on Estrogen Receptor Agonism for Viability (AID 2283782).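 Note: hit means loss of impedance signal meaning reduced cell growth or viability.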 In a few lines:
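Viability endpoint: reduced impedance area under the curve relative to DMSO, recorded by real-time electrode sensing over ~80 h of continuous exposure. Duplicate plates of T47D in hormone-depleted medium; eight concentrations, 1:4 dilutions, 100 uM maximum.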

In assay [4] the test system is zebrafish Estrogen Receptor (ESR2B), gene 317733. The assay can be described thus: ATG_zfER2b_XSP1: Attagene TRANS-FACTORIAL Multi-Species (XSP1) HepG2 Assay for zebrafish Estrogen Receptor (ESR2B) (AID 2283773). In a few lines: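 Medium contained 3 nM 6-alpha-fluorotestosterone. Reporter mRNA induction by exogenous zebrafish ER2b-Gal4 chimera was read 24 h post-dose in transiently transfected HepG2 cells, using RT-PCR, fluorescent labelling, HpaI digestion and capillary electrophoresis.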

Assay [5] concerns frog Estrogen Receptor (ESR2), gene 100174814. The assay can be described thus: ATG_frER2_XSP1: Attagene TRANS-FACTORIAL Multi-Species (XSP1) HepG2 Assay for frog Estrogen Receptor (ESR2) (AID 2283774). An outline of the steps: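 Reporter mRNA from a multiplexed TRANS system, measured by RT-PCR with fluorescent labelling and capillary electrophoresis, 24 hours after chemical exposure. Human HepG2 liver cells carried exogenous frog ER-Gal4 chimera; medium included 3 nM 6-alpha-fluorotestosterone; increases versus DMSO analysed.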

The test system of assay [6] is frog Estrogen Receptor (ESR1), gene 398734. The assay can be described thus: ATG_frER1_XSP1: Attagene TRANS-FACTORIAL Multi-Species (XSP1) HepG2 Assay for frog Estrogen Receptor (ESR1) (AID 2283777). An outline of the steps: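 HepG2 cells transiently transfected with GAL4-UAS reporter units and frog ER–Gal4 chimera were dosed for 24 h with 3 nM 6-alpha-fluorotestosterone present. Reporter mRNA was measured by RT-PCR and capillary electrophoresis; gain of signal fitted versus DMSO.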

In assay [7] the test system is zebrafish Estrogen Receptor (ESR2A), gene 317734. Put plainly: ATG_zfER2a_XSP1: Attagene TRANS-FACTORIAL Multi-Species (XSP1) HepG2 Assay for zebrafish Estrogen Receptor (ESR2A) (AID 2283778). An outline of the steps: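 Reporter transcripts were quantified by RT-PCR, 6-FAM labelling, HpaI digestion and capillary electrophoresis after 24 h dosing. The cells were HepG2 transiently carrying a zebrafish ER2a–Gal4 construct plus multiplexed UAS reporters; medium contained 3 nM 6-alpha-fluorotestosterone.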

Assay [8] has as its target chicken Estrogen Receptor (ESR1), ESR1 (gene 396099) (UniProt P06212). The assay can be described thus: ATG_chERa_XSP1: Attagene TRANS-FACTORIAL Multi-Species (XSP1) HepG2 Assay for chicken Estrogen Receptor (ESR1) (AID 2283779). In a few lines: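 Trans-activation of an exogenous chicken ERα–Gal4 chimera read as reporter transcript (RT-PCR, fluorescent labeling, capillary electrophoresis) after 24 h compound exposure of transfected HepG2; medium held 3 nM 6-alpha-fluorotestosterone. Positive-direction fit against DMSO.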

The target in assay [9] is Estrogen receptor (Homo sapiens) (UniProt P03372). The assay can be described thus: ATG_hERa_XSP1: Attagene TRANS-FACTORIAL Multi-Species (XSP1) HepG2 Assay for human Estrogen Receptor (ESR1) (AID 2283780). In a few lines: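 Reporter transcripts from multiplexed GAL4-UAS units driven by NR-Gal4 chimeras in transiently transfected HepG2 were measured by RT-PCR with capillary electrophoresis 24 h post-dose, with 3 nM 6-alpha-fluorotestosterone present; gain-of-signal relative to DMSO.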
Estrogen receptor (Homo sapiens), sequence (P03372 whole entry, looked up, the tested form may be a part): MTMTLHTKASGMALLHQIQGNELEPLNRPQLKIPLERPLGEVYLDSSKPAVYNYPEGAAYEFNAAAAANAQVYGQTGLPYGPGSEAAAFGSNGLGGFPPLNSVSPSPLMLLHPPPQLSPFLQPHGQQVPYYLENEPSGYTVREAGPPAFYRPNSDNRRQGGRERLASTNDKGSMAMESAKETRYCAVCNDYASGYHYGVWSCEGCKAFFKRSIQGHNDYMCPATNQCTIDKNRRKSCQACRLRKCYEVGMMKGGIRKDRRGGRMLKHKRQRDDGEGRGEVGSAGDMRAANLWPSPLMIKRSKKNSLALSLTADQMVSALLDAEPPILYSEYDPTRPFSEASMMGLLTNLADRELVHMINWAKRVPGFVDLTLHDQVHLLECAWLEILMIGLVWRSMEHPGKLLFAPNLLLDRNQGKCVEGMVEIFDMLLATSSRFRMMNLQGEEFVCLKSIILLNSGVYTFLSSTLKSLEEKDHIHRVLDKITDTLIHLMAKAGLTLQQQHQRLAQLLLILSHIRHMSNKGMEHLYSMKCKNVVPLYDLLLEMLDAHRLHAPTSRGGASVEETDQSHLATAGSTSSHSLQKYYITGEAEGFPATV

In assay [10] the test system is turtle Estrogen Receptor (ESR1), gene 101933533. The assay can be described thus: ATG_trERa_XSP1: Attagene TRANS-FACTORIAL Multi-Species (XSP1) HepG2 Assay for turtle Estrogen Receptor (ESR1) (AID 2283781). In a few lines:
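Transactivation measured 24 h post-dose as reporter mRNA (RT-PCR, fluorescent capillary electrophoresis) from an NR-Gal4 turtle ER construct in HepG2. Medium included 3 nM 6-alpha-fluorotestosterone; increase over DMSO fitted.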

In assay [11] the target is GAL4 Transcription Factor (Internal Marker), GAL4 (gene 855828) (UniProt P04386). The assay can be described thus: ATG_GAL4_XSP1: Attagene TRANS-FACTORIAL Multi-Species (XSP1) HepG2 Assay for GAL4 Transcription Factor (Internal Marker) (AID 2283789). An outline of the steps:
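This background-control endpoint measures GAL4-driven reporter mRNA via RT-PCR and capillary electrophoresis of labelled fragments. Transiently transfected HepG2 cells were treated 24 h, with 3 nM 6-alpha-fluorotestosterone included, and gain-of-signal was fitted against DMSO.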

The nature of assay [12]: ATG_M_06_XSP1: Attagene TRANS-FACTORIAL Multi-Species (XSP1) HepG2 Assay for M06 Transcription Factor (Internal Marker) (AID 2283790). In a few lines: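 This background-control readout tracks M06 reporter mRNA, measured by RT-PCR and capillary electrophoresis. HepG2 cells transiently carrying the GAL4-UAS reporter panel were dosed for 24 h with 3 nM 6-alpha-fluorotestosterone added for partial AR stimulation; increases were scored relative to DMSO.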

A short description of assay [13]: ATG_M_61_XSP1: Attagene TRANS-FACTORIAL Multi-Species (XSP1) HepG2 Assay for M61 Transcription Factor (Internal Marker) (AID 2283797). In a few lines: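 Background-control readout: reporter transcripts measured by RT-PCR and capillary electrophoresis 24 h after dosing transiently transfected HepG2 multi-reporter cells, with 3 nM 6-alpha-fluorotestosterone present. Fitted in the positive direction relative to DMSO.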

Assay [14] has as its system zebrafish Peroxisome Proliferator-activated Receptor gamma (PPARg), gene 557037. The assay can be described thus: ATG_zfPPARg_XSP1: Attagene TRANS-FACTORIAL Multi-Species (XSP1) HepG2 Assay for zebrafish Peroxisome Proliferator-activated Receptor gamma (PPARg) (AID 2283801). An outline of the steps: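 Trans-activation readout of chimeric zebrafish PPARg–GAL4 in transiently transfected human HepG2 cells, 24 h chemical exposure (medium includes 3 nM 6-alpha-fluorotestosterone). Reporter transcripts measured by RT-PCR and capillary electrophoresis, fitted as gain over DMSO.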

For assay [15], the target named is Nuclear receptor subfamily 1 group I member 2 (Mus musculus) (UniProt O54915). Put plainly: ATG_mPXR_XSP1: Attagene TRANS-FACTORIAL Multi-Species (XSP1) HepG2 Assay for mouse Pregnane X Receptor (PXR) (AID 2283803). An outline of the steps:
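Transiently transfected HepG2 cells expressing a receptor-Gal4 chimera drive a GAL4-UAS reporter; 3 nM 6-alpha-fluorotestosterone included. Reporter mRNA read 24 h post-dose by RT-PCR and capillary electrophoresis; gain of signal relative to DMSO.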

Assay [16] addresses frog Thyroid hormone Receptor alpha (TRa), thra-a (gene 397942) (UniProt P15204). Put plainly: ATG_frTRa_XSP1: Attagene TRANS-FACTORIAL Multi-Species (XSP1) HepG2 Assay for frog Thyroid hormone Receptor alpha (TRa) (AID 2283804). An outline of the steps: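 Reporter transcript induction, measured by RT-PCR with 6-FAM labelling and capillary electrophoresis, 24 hr after dosing transiently transfected HepG2 cells expressing a frog TRa-GAL4 fusion; medium contained 3 nM 6-alpha-fluorotestosterone; increase over DMSO scored.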

Assay [17] concerns turtle Thyroid Hormone Receptor, alpha (TRa), gene 101949057. Put plainly: ATG_trTRa_XSP1: Attagene TRANS-FACTORIAL Multi-Species (XSP1) HepG2 Assay for turtle Thyroid Hormone Receptor, alpha (TRa) (AID 2283806). An outline of the steps:
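After 24 h chemical exposure, reporter transcripts were measured by RT-PCR with fluorescent primer extension, HpaI digestion and capillary electrophoresis. Cells were transiently transfected HepG2 expressing exogenous NR-Gal4 chimeras; medium contained 3 nM 6-alpha-fluorotestosterone; fitted upward relative to DMSO.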

chicken Estrogen Receptor (ESR1), ESR1 (gene 396099), sequence (P06212 whole entry, looked up, the tested form may be a part): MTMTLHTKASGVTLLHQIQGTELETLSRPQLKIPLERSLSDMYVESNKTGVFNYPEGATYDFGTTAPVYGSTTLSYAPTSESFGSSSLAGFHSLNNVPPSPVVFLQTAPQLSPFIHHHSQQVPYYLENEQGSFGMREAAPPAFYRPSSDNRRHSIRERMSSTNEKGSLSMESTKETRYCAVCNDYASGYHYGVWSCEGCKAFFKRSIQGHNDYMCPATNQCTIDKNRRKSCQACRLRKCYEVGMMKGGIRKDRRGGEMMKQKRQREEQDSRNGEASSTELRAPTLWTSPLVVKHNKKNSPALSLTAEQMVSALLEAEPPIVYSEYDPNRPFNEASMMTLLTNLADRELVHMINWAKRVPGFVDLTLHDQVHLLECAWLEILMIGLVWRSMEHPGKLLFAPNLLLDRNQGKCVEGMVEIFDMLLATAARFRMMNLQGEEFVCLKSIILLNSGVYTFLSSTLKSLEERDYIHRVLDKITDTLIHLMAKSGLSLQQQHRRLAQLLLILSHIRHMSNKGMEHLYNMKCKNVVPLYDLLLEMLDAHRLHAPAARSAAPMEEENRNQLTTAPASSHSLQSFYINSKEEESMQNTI
frog Thyroid hormone Receptor alpha (TRa), thra-a (gene 397942), sequence (P15204 whole entry, looked up, the tested form may be a part): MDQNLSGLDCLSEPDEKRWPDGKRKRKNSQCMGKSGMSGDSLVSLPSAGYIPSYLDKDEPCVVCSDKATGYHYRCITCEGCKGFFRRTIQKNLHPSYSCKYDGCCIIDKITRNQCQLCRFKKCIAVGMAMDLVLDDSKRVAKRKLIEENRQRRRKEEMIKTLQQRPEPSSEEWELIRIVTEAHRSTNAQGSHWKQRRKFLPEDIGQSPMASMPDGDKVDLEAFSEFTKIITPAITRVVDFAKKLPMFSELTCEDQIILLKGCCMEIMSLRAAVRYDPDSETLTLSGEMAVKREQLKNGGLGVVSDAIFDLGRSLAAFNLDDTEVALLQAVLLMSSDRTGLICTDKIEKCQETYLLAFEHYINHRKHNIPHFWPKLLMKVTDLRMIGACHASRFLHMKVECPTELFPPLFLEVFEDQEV
Nuclear receptor subfamily 1 group I member 2 (Mus musculus), sequence (O54915 whole entry, looked up, the tested form may be a part): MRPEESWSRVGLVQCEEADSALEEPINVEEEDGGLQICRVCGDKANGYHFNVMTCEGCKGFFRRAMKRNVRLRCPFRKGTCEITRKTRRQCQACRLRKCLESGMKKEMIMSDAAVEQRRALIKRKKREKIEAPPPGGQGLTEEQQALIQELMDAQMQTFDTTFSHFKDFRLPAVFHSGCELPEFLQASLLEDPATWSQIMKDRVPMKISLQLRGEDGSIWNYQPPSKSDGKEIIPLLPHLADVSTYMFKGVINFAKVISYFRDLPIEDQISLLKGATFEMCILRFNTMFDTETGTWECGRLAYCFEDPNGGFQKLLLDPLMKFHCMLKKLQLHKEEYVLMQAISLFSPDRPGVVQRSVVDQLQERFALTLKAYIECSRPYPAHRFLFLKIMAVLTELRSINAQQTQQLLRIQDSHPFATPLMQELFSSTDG
GAL4 Transcription Factor (Internal Marker), GAL4 (gene 855828), sequence (P04386 whole entry, looked up, the tested form may be a part): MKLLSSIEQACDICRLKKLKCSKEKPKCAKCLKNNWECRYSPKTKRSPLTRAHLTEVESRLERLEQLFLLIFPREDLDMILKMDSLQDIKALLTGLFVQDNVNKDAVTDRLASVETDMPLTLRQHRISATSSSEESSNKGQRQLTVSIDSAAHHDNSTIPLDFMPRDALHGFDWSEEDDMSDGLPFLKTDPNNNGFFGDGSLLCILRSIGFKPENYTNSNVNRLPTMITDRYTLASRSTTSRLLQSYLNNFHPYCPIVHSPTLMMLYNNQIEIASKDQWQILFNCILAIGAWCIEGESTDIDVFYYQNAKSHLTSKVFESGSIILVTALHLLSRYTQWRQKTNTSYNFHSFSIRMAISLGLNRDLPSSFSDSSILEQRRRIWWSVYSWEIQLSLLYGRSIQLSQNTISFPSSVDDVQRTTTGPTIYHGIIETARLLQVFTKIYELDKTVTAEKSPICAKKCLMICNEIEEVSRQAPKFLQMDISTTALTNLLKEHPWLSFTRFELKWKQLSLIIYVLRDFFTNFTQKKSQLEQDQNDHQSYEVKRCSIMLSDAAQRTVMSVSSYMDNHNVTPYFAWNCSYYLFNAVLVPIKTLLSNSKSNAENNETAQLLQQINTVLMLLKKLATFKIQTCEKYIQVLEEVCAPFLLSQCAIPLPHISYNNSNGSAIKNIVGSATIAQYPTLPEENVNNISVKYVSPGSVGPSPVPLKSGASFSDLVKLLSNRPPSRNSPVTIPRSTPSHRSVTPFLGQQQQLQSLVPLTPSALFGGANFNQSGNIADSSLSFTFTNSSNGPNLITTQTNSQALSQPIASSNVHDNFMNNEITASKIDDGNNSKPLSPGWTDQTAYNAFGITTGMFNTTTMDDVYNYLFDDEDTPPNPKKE

With `Cc1cc(C)n(CO)n1`, the result in [1], in assay [2] and in assay [3] was inactive.

As to `CCCCCCCCC(CO)CCCCCC` (stereo unspecified), the outcome in [1] and in [2] was inactive. Moreover, the half-maximal activity concentration (AC50) in assay [3] was 33.9 µM (active).

With `CCCCCCCCCCCC(=O)N(C)CC(=O)O`, the molecule was classed as inactive in [1], in [2] and in assay [3].

On to `CCCCc1ccc(Cl)cc1`, for which the molecule was called inactive in [1], in assay [2] and in assay [3].

In the case of `CC(C)c1cc(C(C)C)cc(C(C)C)c1`, the molecule was classed as inactive in [1], in assay [2] and in [3].

With `N#Cc1ccc(C2CCCc3cncn32)cc1` (stereo unspecified), the molecule was classed as inactive in [1] and in [2].

Consider `O=C(Nc1ccccc1)c1cc(Cl)ccc1O`, for which the AC50 in [1] was 14.3 µM (active); in assay [2] it was 16.6 µM (active); in [3], 82.1 µM (active).

Regarding `CCCCNS(=O)(=O)c1ccc(C)cc1`, the outcome in assay [1] was inactive.

On to `CCOC(=O)c1ccccc1C`, for which the call in [1] and in assay [2] was inactive.

Regarding `CC(=O)OC(C)c1ccccc1` (stereo unspecified), the molecule was called inactive in assay [1] and in assay [2].

For the molecule `CC12CCC(CC1)C(C)(C)O2`, the molecule was called inactive in [1].

`C1CNCCN1`: the result in assay [1], in assay [2] and in [3] was inactive.

Consider `CC(C)(C)NC(=O)[C@H]1CC[C@H]2[C@@H]3CC[C@H]4NC(=O)C=C[C@]4(C)[C@H]3CC[C@]12C`, for which the concentration at half-maximal activity (AC50) in assay [4] was 67.2 µM (active); in [5], 38.1 µM (active); in [1], 78 µM (active); in [2], 50 µM (active); in assay [15], 3.8 µM (active). In addition, the molecule was called inactive in assay [1], in assay [2], in assay [6], in [7], in assay [8] and in assay [9]. For the same molecule, the outcome in [10], in [11], in assay [12], in assay [13], in assay [14] and in assay [16] was inactive. Moreover, the result in assay [17] was inactive.

In the case of `CC(C)(C)C1CCC(=O)CC1`, the call in assay [1], in [2] and in [3] was inactive.

For the molecule `CC1=CC=C(C(C)C)CC1`, the result in [1] was inactive.

What is called AC50 is the concentration giving half of the maximal activity seen.
